Assay outcomes: PubChem BioAssay, National Center for Advancing Translational Sciences (NCATS)
HT1080 IDH1KD tx: qHTS for induction of synthetic lethality in tumor cells producing 2HG: qHTS for the HT-1080-IDH1KD cell line. HT-1080 IDH1 knockdown viability, ATP luminescence, 48 h. Potency, µM (highest dose often 46.1 µM), inactives show at the top dose activity, negative = toxicity, hits mostly cytotoxic. hit rate 2% among 360,000;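 also: potency is read from the fitted curve at half-maximal effect; 0% = DMSO wells and -100% = cell-free medium wells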
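In this qHTS, HT-1080 cells depleted of IDH1 are exposed for 48 h at 37 °C to compound titrations. Toxicity is scored from CellTiter-Glo luminescence, with DMSO as full viability and medium alone as none.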
Giardia killer: Small Molecules that selectively kill Giardia lamblia: qHTS | activity change, % at 7.66 µM, hits read low | Giardia lamblia trophozoite viability | hit rate 0.15% among 340,000; in the data active = activity change below about -80%; inconclusive = between about -30% and that limit;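 also: parasites exposed to compound for two days anaerobically before the ATP read; % is scaled to controls: 0 for no effect and ±100 for the full control effect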
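Trophozoite viability was measured as ATP-dependent luminescence, read 15-30 min after reagent addition. Before that, parasites at 100 cells/well were exposed to compounds for 48 h, anaerobically, at 37 deg C.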
HepG2 tox: qHTS for Inhibitors of TGF-b: Cytotox Counterscreen; HepG2 CAGA-GFP viability, ATP luminescence, 18 h; Potency, µM (series often up to 46.1 µM), for the others: top-dose activity change, negative = cytotoxicity, usual class: cytotoxic; hit rate 0.76% among 410,000; also: potency is read from the fitted curve at half-maximal effect
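HepG2 CAGA-GFP cells (1000/well, DMEM with 1% FBS) received compound, then TGF-beta at 500 pg/mL final, and were incubated 18 hours at 37 degrees C. Viability was read by CellTiter-Glo luminescence. Media-only wells were set as complete cell-killing and DMSO as no toxicity.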
TGFb inhibitor: qHTS for Inhibitors of TGF-b | HepG2 CAGA-GFP TGF-b/SMAD3 reporter, GFP fluorescence, 18 h; TGF-beta stimulated, 500 pg/mL final | Potency, µM (highest dose often 46.1 µM), for inactives: at the top dose activity, negative = inhibition, actives largely listed as inhibitors | hit rate 1.2% among 410,000 | AID 588855, 2011; also: potency is read from the fitted curve at half-maximal effect; % is scaled to controls: 0 for no effect and ±100 for the full control effect; nearly all actives have a fitted effect of over 65% in size
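HEPG2 CAGA-GFP cells (1000/well, DMEM with 1% FBS) were pre-incubated 2 h at 37 degrees C, given compound by pin tool, then stimulated with TGF-beta at 500 pg/mL final for 18 h before per-cell GFP fluorescence imaging.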
IL1B secr inh: qHTS for Inhibitors of Inflammasome Signaling: IL-1-beta AlphaLISA Primary Screen; THP-1 LPS/ATP IL-1B secretion, AlphaLISA, 16 h; stronger effect = lower value; AID 743279, 2014; hit rate 4.7% among 360,000; activity change, % at 57.5 µM; in the data active = activity change below about -50%; inconclusive = mostly about -30% to -49%; also: % is scaled to controls: 0 for no effect and ±100 for the full control effect
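THP-1 cells pretreated 1 hr with compounds (up to 57.5 uM final), then stimulated with LPS (250 ng/mL final) plus ATP (1.25 mM final); secreted IL-1B measured by AlphaLISA after 16 hr, decreased signal indicating inhibition.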
HT1080-NT tox: qHTS for induction of synthetic lethality in tumor cells producing 2HG: qHTS for the HT-1080-NT fibrosarcoma cell line | HT-1080-NT fibrosarcoma viability, CellTiter-Glo ATP luminescence, 48 h | Potency, µM (doses to about 46.1 µM), without a hit: top-dose activity, negative = less viability, most hits filed as cytotoxic | hit rate 1.6% among 360,000 | AID 686970, 2013;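 also: NT is the 2HG producing partner of a matched IDH1 knockdown line; potency is read from the fitted curve at half-maximal effect; 0% = DMSO-treated cells and -100% = media-only wells without cells; nearly all actives have a fitted effect of over 55% in size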
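Viability by CellTiter-Glo luminescence after 48 h compound exposure at 37C of HT-1080-NT cells (750/well, RPMI, 5% FBS). % activity scaled between DMSO wells and medium-only wells, then curve-fitted and categorized by curve class.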
* = called active by the depositor; u = inconclusive; x = no result given; [ ] = remark or other dose. An excerpt weighted towards active compounds, which were near 6.5% of everything screened. Unless noted, calls follow the shape of the dose curve; as a rule, active = well fitted curve in the direction sought with a large enough effect; inconclusive = small, poorly fitted or top-dose-only effect, or another doubt; inactive = no such curve, though single readings can be large; an effect the other way counts as inactive or inconclusive.

SMILES	HT1080 IDH1KD tx	Giardia killer	HepG2 tox	TGFb inhibitor	IL1B secr inh	HT1080-NT tox
O=C(N/N=C/c1c(O)n(-c2ccccc2Cl)c(=O)c2ccccc12)c1cccnc1	9.2µM*	8	-6%	-11%	14	6.5µM*
O=C(CSC1=NCCN1)NC12CC3CC(CC(C3)C1)C2	-21%	9	-31%	u	-100*	-13%
CCOC(=O)CCCCC(=O)c1[nH]c(=O)[nH]c1CSc1nc(-c2ccccc2)c(C#N)c(=O)[nH]1	20%	0	-2%	-3%	-66*	-9%
COC(=O)C1=C(C)Nc2nnnn2C1c1cc(OC)ccc1OC (stereo unspecified)	3%	2	-23%	17%	3	5%
COc1ccc(CN2CCN(C(=O)c3ccc4nc(N5CCOCC5)sc4c3)CC2)c(OC)c1OC	0%	-1	-7%	19%	47	1%
Cc1ccc(C2C(C#N)=C(N)Oc3cc4c(cc32)OCO4)cc1 (stereo unspecified)	u	-7	-2%	-12%	-18	u
CCOC(=O)c1c(C)oc(=O)c(CC)c1O	1%	x	5%	0%	-5	0%
O=C(CSc1c2c(nc3cc(Cl)ccc13)CCCC2)NCc1ccccc1Cl	x	x	-28%	u	x	x
CC(C)CC(N)c1csc(NC(=O)Nc2ccccc2Cc2ccccc2)n1 (stereo unspecified)	u	x	-92%	u	u	u
CC(C)(C)Nc1c2ccccc2nc2ccccc12	-11%	12	-15%	u	-92*	-10%
CCN1CCN(c2nc(-c3ccccn3)nc3ccccc23)CC1	10µM*	6	3%	-16%	40	8.9µM*
COc1cccc(-c2nn(-c3ccc(C)cc3)cc2C(=O)N2CCc3cc(OC)c(OC)cc3C2)c1	21µM*	-2	-3%	-3%	-6	u
Cc1ccc(C(=O)Nc2ccc(NC(=O)c3ccco3)c(C)c2)cc1	-2%	u	-2%	0%	-59*	8%
CC(C)(C)c1nc(N2CCN(C(=O)c3ccco3)CC2)c2nnn(Cc3ccccc3)c2n1	u	3	-85%	u	-52*	u
CN(C)c1ccc(/C=C/c2cnnc3ccccc23)cc1	x	x	-7%	29%	x	x
CCOc1cc(Br)c(C=O)cc1OCC	33µM*	4	3%	-21%	84	26µM*
CN(C)c1ccc(/C=C/c2cncc3ccccc23)cc1	x	x	-2%	3%	x	x
COc1cc(C2C3=C(CC(C)(C)CC3=O)NC3=C2C(=O)c2ccccc23)ccc1O (stereo unspecified)	-22%	u	-5%	-7%	5	-24%
COc1ccc(C(=O)Nc2ccc(C)c(S(=O)(=O)N3CCCCCC3)c2)cc1	-28%	-1	-43%	u	0	-9%
Cc1nc(CSc2nc3[nH]ncc3c(=O)n2-c2ccccc2)cs1	-17%	1	-11%	-18%	9	-6%
COc1ccccc1-c1nc(SCC(=O)c2ccccc2)n[nH]1	x	x	-8%	-20%	x	x
Cc1ccc(OCCn2c(C3CC(=O)N(Cc4ccc(F)cc4)C3)nc3ccccc32)c(C)c1 (stereo unspecified)	x	x	18µM*	u	x	x
O=C(O)c1ccc(-n2nncc2-c2ccccc2)cc1	9%	-15	-12%	-1%	2	10%
Cc1cc(C)c2c(c1)OC(=O)CC2c1ccc2c(c1)OCO2 (stereo unspecified)	3%	u	11%	-14%	11	11%
c1cc2c3c(cccc3c1)NC1(CCC3(CC1)Nc1cccc4cccc(c14)N3)N2	u	14	-1%	u	-30	21µM*
SMILES	HT1080 IDH1KD tx	Giardia killer	HepG2 tox	TGFb inhibitor	IL1B secr inh	HT1080-NT tox
CCCCCCn1c(=O)n2n(c1=O)[C@@H]1CN(S(=O)(=O)c3ccc(C)cc3)C[C@]1(O)[C@@H](OC(=O)NCc1ccccc1)C2	-20%	x	-71%	u	-71*	u
COC(=O)C1CCN(C(=O)CSc2nc3ccc(OC)cc3[nH]2)CC1	12%	-1	-25%	-6%	-64*	9%
Brc1cccc(C=Nc2cccc3ncccc23)c1	-5%	-17	-15%	6%	27	-4%
Cc1ccc(NC(=O)NCc2c(-n3cccc3)sc3c2CCCC3)c(Cl)c1	x	x	10%	2%	x	x
Cc1ccc(Cl)cc1N1CCN(C(=O)Cn2ccc3ccccc3c2=O)CC1	u	14	-14%	-25%	-66*	0%
CC1CCN(c2ccc(NC(=O)c3ccc([N+](=O)[O-])o3)cc2)CC1	7.3µM*	u	-85%	u	-109*	16µM*
O=C(CN1C(=O)/C(=C/c2ccccc2Cl)SC1=S)NC1C=CS(=O)(=O)C1 (stereo unspecified)	-2%	10	-10%	6%	-79*	-19%
Cn1c(SCC(=O)N/N=C/c2ccc([N+](=O)[O-])s2)nnc1-c1ccccc1	16µM*	-6	-75%	u	-98*	21µM*
Cc1cccc(NC(=O)c2cc(=O)n(Cc3ccccc3)c(=O)[nH]2)c1	-18%	-15	1%	17%	11	0%
COc1ccc(N2C3=C(CC4=C2CC(C)(C)CC4=O)C(=O)CC(C)(C)C3)cc1	u	2	16µM*	u	-102*	7.1µM*
Cc1ccc(Cn2c(SCc3ccc(C(=O)N4CCCCCC4)cc3)nc3ccncc32)cc1	x	x	-40%	10µM*	x	x
O=C(Nc1cccc(OC(F)(F)F)c1)C1Cc2c(-c3cccc(F)c3)ccnc2O1 (stereo unspecified)	u	x	-24%	u	-89*	u
